Data on 106 molecules can be found in PubChem BioAssay AID488857 (Sanford-Burnham Center for Chemical Genomics, 2010).

In all, about 1,400 compounds went through this assay and about 560 (40%) were called active. So high a share suggests a set chosen from earlier hits. The list shows a part of the results. Values without a mark were called inactive.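 The calls were made as follows: active = mean inhibition over duplicate tests at 10 µM above 50%; inactive = the rest.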

The nature of this test: ASC/caspase-1 reporter retest in S. cerevisiae at one dose, specificity check for NALP1 project (AID 488857). The settings on record: S. cerevisiae ASC/Caspase-1, beta-galactosidase luminescence, 24 h; at 10 µM; stronger effect = higher value.
In general, inhibition refers to the share of the control response that was lost under treatment. `O=C1/C(=C/c2ccccc2)CCCc2ccccc21`: the inhibition was 72.1% (active).
On to `O=C(CN1CCCCC1)Nc1cccc(Oc2ccccc2)c1`, for which the inhibition is 38.8%.
`CC1CC1C(=O)Nc1nc(-c2ccccc2)cs1` (stereo unspecified): the inhibition was 68.5% (active).
The same measure for `O=C(NCc1ccco1)c1cnn2c1NC(c1ccc(Br)cc1)CC2C(F)(F)F` (stereo unspecified): 63.1% (active); for `CC(C)CCN(C(=O)Nc1ccccc1)C(C)c1cccs1` (stereo unspecified): 42.2%; for `CC(C)(CN1CCN(Cc2ccccc2)CC1)NS(=O)(=O)c1ccc(Cl)cc1`: 41.8%.
`CC(C)c1nc2sc3c(=O)[nH]c(=S)[nH]c3c2c2c1CCC2`: the inhibition was 32%.
Turning to `O=S(=O)(Nc1cc(Sc2cccc3cccnc23)c(O)c2ccccc12)c1ccc(F)cc1`, the inhibition is 90.7% (active).
The same measure for `FC(F)(F)C(F)(F)c1nnc2ccc(-n3ccnc3)nn12`: 33.5%.
On to `C/C(=N\N(C)C)C1=C(O)c2ccccc2C1=O`, for which the inhibition was 32.5%.
Turning to `O=C(NC1CCCCC1)c1noc2c1CCCCC2`, the inhibition is 71.2% (active).
Take `CCOc1ccccc1N1CCN(C(=O)CCCc2nc3ccccc3s2)CC1`: the inhibition is 48.7%.
As to `c1ccc(COc2ccc(OCCN3CCCCC3)cc2)cc1`, the inhibition is 39.1%.
`COCCNC(=O)c1ccc(C)c(S(=O)(=O)Nc2ccc(C)cc2)c1`: the inhibition was 27.9%.
For `Cc1n[nH]c(C)c1S(=O)(=O)N1CCN(C2CCCCC2)CC1`, the inhibition was 32.4%.
In the case of `CCn1c(SCC(=O)Nc2ccc3c(c2)OCO3)nnc1-c1cnccn1`, the inhibition was 30.1%.
In the case of `CCOc1ccc(C(=O)NC(=S)Nc2ccccc2N2CCCCC2)cc1[N+](=O)[O-]`, the inhibition was 62.5% (active).
On to `CC(C)CN=C(NS(=O)(=O)c1ccccc1)C(Cl)(Cl)Cl`, for which the inhibition was 51.1% (active).
In the case of `CCSc1nnc(NC(=O)c2ccc(C)o2)s1`, the inhibition was 59.5% (active).
For `COc1cc(/C=C/C(=O)c2ccc(Cl)s2)cc(OC)c1O`, the inhibition is 63.6% (active).
Regarding `O=C1C=CC(=O)N1c1ccc(OC(F)F)cc1`, the inhibition was 71% (active).
With `CC/C(=N\NC(=O)c1ccccc1Cl)c1ccc(Br)s1`, the inhibition was 38.1%.
Consider `CCOc1ccccc1C(=O)OCC(=O)Nc1ccc(N2CCCCC2)cc1`, for which the inhibition is 67.3% (active).
The same measure for `CS(=O)(=O)N1N=C(c2ccco2)CC1c1ccc(Cl)cc1` (stereo unspecified): 27.9%; for `COc1ccc2[nH]c(C)c(CCNC(=S)Nc3cc(C)cc(C)c3)c2c1`: 17%.
Take `CCCc1cc(C(=O)O)c2ccccc2n1`: the inhibition was 39.6%.
For the molecule `Cc1ccc(C(=O)NCCCNc2ccc(C(F)(F)F)cc2[N+](=O)[O-])cc1`, the inhibition is 46.6%.
For `CCOCC(O)CNC(=O)c1ccc(OC2CCN(C(=O)c3cccnc3)CC2)cc1` (stereo unspecified), the inhibition is 29.2%.
As to `Cc1ccnc(NS(=O)(=O)c2ccc(NC(=O)CSc3nc(-c4ccccc4)cc(=O)[nH]3)cc2)n1`, the inhibition was 6.75%.
As for `CC(C)C(=O)Nc1ccc(Nc2ccccc2)cc1`, the inhibition is 68.2% (active).
The same measure for `OCCN(CCO)c1ncnc2c1oc1ccc(Br)cc12`: 29.6%; for `Cc1cccc(C)c1NC(=O)C(Cl)C(=O)c1ccccc1` (stereo unspecified): 2.6%.
On to `O=C(O)c1cccnc1C(=O)N1CCc2c([nH]c3ccccc23)C1C(F)(F)F` (stereo unspecified), for which the inhibition was 18.5%.
Take `Cc1ccccc1N=C/C=C1\N(C)c2ccccc2C1(C)C`: the inhibition is 42.5%.
For the molecule `O=C(NCc1ccc(F)cc1)c1cc(-c2ccco2)on1`, the inhibition was 52.4% (active).
Take `O=C(Cc1ccc([N+](=O)[O-])cc1)c1ccc(O)cc1O`: the inhibition was 49.1%.
The figure for `C(#Cc1ccc(C#CCN2CCCC2)cc1)CN1CCCC1` is 42.5%; for `Cc1nc(/N=C(\N)NC(=O)N2c3ccccc3Sc3ccccc32)nc2ccccc12` it is 53.6% (active).
Take `Cc1cccc(Cn2c(C(C)(C)C)cc3cccnc32)c1`: the inhibition is 47.4%.
Take `Cc1cc(SC#N)cc(C)c1NC(=O)CCl`: the inhibition was 25.8%.
The same measure for `O=C(CSCc1cnn(-c2ccccc2)c1-n1cccc1)NCc1ccc2c(c1)OCO2`: 57.3% (active); for `O=C(Nc1cccc(F)c1)c1ccc(CSc2ccccc2)o1`: 37.5%; for `CN(C)C(=N)c1n[nH]nc1SCc1ccccc1`: 27.9%.
For the molecule `Cc1nn(-c2ccccc2)c(Cl)c1/C=C(\C#N)C(=O)NC(C)C`, the inhibition was 68.6% (active).
With `COc1cccc(CNC(=O)CSc2ccc(-c3ccncc3)nn2)c1`, the inhibition is 27.2%.
As for `COC(=O)C(Cc1ccccc1)NC(=O)COc1ccc(C(C)(C)C)cc1` (stereo unspecified), the inhibition was 34.1%.
As for `O=C(/C=C/c1ccccc1)/C=C/c1ccccc1`, the inhibition was 54.5% (active).
As to `CS(=O)(=O)N(Cc1ccccc1)c1ccc(C(=O)Nc2cccnc2)cc1`, the inhibition is 36%.
For the molecule `O=S(=O)(/C=C/c1ccccc1)NC1CCCCCCC1`, the inhibition was 66.8% (active).
`CCCNC(=O)c1cc2c3ccccc3n(C)c2s1`: the inhibition is 74.2% (active).
As for `C/C(=C(\C#N)C(=O)NCc1ccccc1)N(C)C`, the inhibition was 34.8%.
Turning to `C=CCOc1ccc2ccccc2c1/C=N/O`, the inhibition was 64.3% (active).
As to `O=C1c2ccccc2-c2cccc(NS(=O)(=O)c3ccc(C(F)(F)F)cc3)c21`, the inhibition is 36.2%.
As to `COn1c2c(c3c4nonc4ccc31)CCCC2`, the inhibition was 31.4%.
For `Cc1ccc(C(=O)/C=C/c2ccc3c(c2)OCO3)o1`, the inhibition is 32.1%.
As to `COc1ccc(C(=O)O/N=C(\N)Cc2ccc(Cl)cc2Cl)cc1OC`, the inhibition was 72.4% (active).
In the case of `CN1/C(=C\C(=O)c2cccs2)C(C)(C)c2ccccc21`, the inhibition is 40%.
With `CCC(C)c1ccccc1NC(=O)CN1CCN(C/C=C/c2ccccc2)CC1` (stereo unspecified), the inhibition was 55% (active).
Turning to `COc1ccc(S(=O)(=O)N2CCOC2CNC(=O)C(=O)NCCCN2CCOCC2)cc1C` (stereo unspecified), the inhibition was 28.6%.
With `CCC(C(=O)OC)n1cnc2scc(-c3ccc(C)c(C)c3)c2c1=O` (stereo unspecified), the inhibition was 98.5% (active).
In the case of `Cc1ccc2sc(N(CCCN(C)C)C(=O)CCS(=O)(=O)c3ccccc3)nc2c1C`, the inhibition is 92.2% (active).
As for `Cc1sc2nc(SCC(=O)NCc3ccco3)n(Cc3ccccc3)c(=O)c2c1C`, the inhibition was 23.5%.
On to `COC(=O)c1ccc(NC(=O)CN2C(=O)CNC2=O)cc1`, for which the inhibition was 30.4%.
For `CCOc1ccc(S(=O)(=O)N2c3ccccc3CC2C)cc1` (stereo unspecified), the inhibition was 52.7% (active).
As to `Cc1cc(N/N=C/c2ccccc2)nc(NCc2ccccc2)n1`, the inhibition is 68.2% (active).
With `O=C1/C(=C\c2cccnc2)CN(Cc2ccccc2)C/C1=C\c1cccnc1`, the inhibition was 30.4%.
The figure for `Cc1cccc(C)c1OCC(=O)Nn1c(=O)[nH]c2ccccc2c1=O` is 34.9%; for `O=C(O)CCCCc1nc2ccccc2s1` it is 32%; for `COc1cccc(-c2nn(C)c3sc(C(=O)N4CCOCC4)cc23)c1` it is 51.4% (active).
For the molecule `Cc1ccc(N/C=C/C(=O)C(C)(C)C)c(O)c1`, the inhibition is 34.2%.
Regarding `CCN1c2ccccc2-c2nc3ccccc3n2C1c1cccs1` (stereo unspecified), the inhibition was 63.7% (active).
`Oc1c(I)cc(Cl)c2cccnc12`: the inhibition was 97.2% (active).
On to `Cc1oc(C(=O)O)cc1COc1ccc2c3c(c(=O)oc2c1)CCC3`, for which the inhibition was 46.1%.
For the molecule `O=C(/C=C/Sc1ccccc1)c1ccc(Cl)cc1`, the inhibition was 44.6%.
Regarding `Cc1ccc(/C=N/Nc2ccnc3cc(Cl)ccc23)c(C)c1`, the inhibition was 55% (active).
The figure for `Cc1ccc(S(=O)(=O)N(C)C)cc1NC(=O)Nc1ccccc1F` is 24.1%; for `Nc1ccc(C(=O)c2cccs2)cc1` it is 54.2% (active).
Turning to `Cc1ccc(C(=O)CCC(=O)O)cc1`, the inhibition is 26.7%.
The figure for `O=C(N1CCN(c2ccccn2)CC1)C(Cl)(Cl)Cl` is 63.7% (active); for `O=c1cc(CSc2ccc(Cl)cc2)[nH]c2[nH]n(-c3ccccc3)c(=O)c12` it is 42.8%.
In the case of `Cc1c(Cl)c([N+](=O)[O-])nn1Cc1ccc(C(=O)N/N=C\c2ccccn2)o1`, the inhibition was 31.1%.
On to `Cc1ccn2cc(-c3ccc(NC(=O)c4ccco4)cc3)nc2c1`, for which the inhibition is 86.5% (active).
The same measure for `O=C(/C=C/c1cccc([N+](=O)[O-])c1)c1ccco1`: 36%.
As to `Cc1cc(C(=O)COC(=O)c2ccc[nH]c2=O)c(C)n1-c1ccc(F)cc1`, the inhibition was 52.3% (active).
Regarding `CCCOc1ccc(OCCSc2ncccn2)cc1`, the inhibition was 50.8% (active).
Consider `COc1ccccc1OCCN1CSC(=S)N(C)C1`, for which the inhibition is 54.5% (active).
The same measure for `CCOC(=O)c1c(C)[nH]c(C(=O)COC(=O)c2oc3ccccc3c2C)c1C`: 31.9%; for `N#Cc1cccc(N=Cc2c(O)ccc3ccccc23)c1`: 30.4%.
Turning to `O=[N+]([O-])c1ccc(NC(=S)NCCc2ccc(F)cc2)cc1`, the inhibition was 96.3% (active).
As to `CC1CCCCC1NC(=O)/C(C#N)=C/c1ccccc1F` (stereo unspecified), the inhibition was 74.2% (active).
The same measure for `CCOC(=O)c1c(C)n(C)c2ccc(OC)c(NC(=O)CN3CCN(C4CCCCC4)CC3)c12`: 21.6%.
On to `CN1CCc2cccc3c2[C@H]1Cc1ccc(O)c(O)c1-3`, for which the inhibition was 50.5% (active).
Turning to `O=[N+]([O-])c1ccc(N2CCCCC2)cc1`, the inhibition was 39.5%.
Consider `C/C(=N\N1CCN(c2ccc(Cl)cc2)CC1)c1ccco1`, for which the inhibition was 36.9%.
Turning to `CCOC(=O)N1CCN(c2c(NCCOC)c(=O)c2=O)CC1`, the inhibition was 32.5%.
Take `O=C(Nc1ccc(-c2nc3ccccc3s2)cc1)C1=COCCO1`: the inhibition is 55.6% (active).
In the case of `Cn1c(/C(C#N)=C/C2CC=CCC2)nc2ccccc21` (stereo unspecified), the inhibition is 45.5%.
`Cc1ccc(CN(C(=O)CNC(=O)c2cccs2)C(C(=O)NCC2CCCO2)c2ccccc2)cc1` (stereo unspecified): the inhibition was 38.1%.
For `O=C(NCCCc1ccccc1)c1ccccc1O`, the inhibition is 47.4%.
For `Cn1c2c(c(=O)n(C)c1=O)C(NC(=O)C(C)(C)C)(C(F)(F)F)C(=O)N2` (stereo unspecified), the inhibition was 40.1%.
In the case of `COc1ccccc1N1CCN(C(=O)CSc2ncnc3scc(-c4ccccc4)c23)CC1`, the inhibition is 44.1%.
As for `COCCN=C1Sc2nc3ccc(C)cc3cc2CN1Cc1ccco1`, the inhibition was 57.1% (active).
Consider `Cc1ccc(Nc2nc(N)c([N+](=O)[O-])c(NCc3ccco3)n2)cc1C`, for which the inhibition was 60.8% (active).
For `Cc1cc(N2C(=O)C=CC2=O)c([N+](=O)[O-])cc1C`, the inhibition was 3%.
`CCOc1cccc(N2C(=O)CC(N3CCN(c4ccc(S(=O)(=O)CC)cc4)CC3)C2=O)c1` (stereo unspecified): the inhibition was 34.4%.
As to `CC(C)CC(=O)c1c[nH]c(C(=O)NCc2cccs2)c1`, the inhibition was 38.2%.
